Rows were chosen to be rich in hits. Some 2% of all compounds tested hit in one or more screens of this group.
Jurkat NFkB inh: inhibitors of induced NF-kB luciferase reporter, primary screen, TCR NF-kB activation inhibitor project, cell-based, luminescence, uHTS; Jurkat, PMA/ionomycin-induced NF-kB luciferase reporter; inhibition, % at 4 µM; actives 0.53% (n = 330,000); in the data active = inhibition above about 50%
NR2F2 inh: NR2F2 transcriptional activity inhibitors, primary screen, cell-based, luciferase reporter, HEK293T, luminescence; AID 686940, 2013; HEK293T NGFI-A luciferase reporter; inhibition, % at 8.6 µM; actives 0.7% (n = 370,000);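 active = inhibition above a per-plate cutoff, mean inhibition of test wells between control levels plus 3 SD, cut at about 38% in these data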;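 also: cells cotransfected with COUP-TFII expression vector driving the NGFI-A reporter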
697 NFkB inh: inhibitors of PMA/ionomycin-induced NF-kB reporter, 697 cells, primary screen, B-cell NF-kB inhibitor project, cell-based, luminescence, uHTS | 697 B-cell NF-kB luciferase reporter, 16 h | inhibition, % at 4 µM | actives 0.33% (n = 330,000) | AID 435022, 2010; in the data active = inhibition above about 35%
Gli-Sufu block: Gli-Sufu pathway antagonists, primary screen, luciferase luminescence, Sufu-KO-LIGHT cells, uHTS | AID 588413, 2011 | Sufu-KO-LIGHT fibroblasts, Gli luciferase reporter luminescence | inhibition, % at 5 µM | actives 0.74% (n = 340,000);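 active = inhibition above about 55%, limit read from the data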
GalR3 antag: GalR3 antagonists in HEK293 cells, primary screen, cell-based, fluorescence readout; inhibition, % at 3 µM; AID 651719, 2012; HEK293 GalR3-CNG cAMP membrane potential fluorescence; galR3 body fused to GalR1 C-terminus; actives 0.44% (n = 360,000);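 active = inhibition above the screen-wide average plus 3 SD, cut at about 13% in these data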;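 also: forskolin and galanin both at EC90 stimulate the cells; cAMP rise reported by CNG channel membrane potential dye signal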
Target sequence (O60755 1-299 limits assumed): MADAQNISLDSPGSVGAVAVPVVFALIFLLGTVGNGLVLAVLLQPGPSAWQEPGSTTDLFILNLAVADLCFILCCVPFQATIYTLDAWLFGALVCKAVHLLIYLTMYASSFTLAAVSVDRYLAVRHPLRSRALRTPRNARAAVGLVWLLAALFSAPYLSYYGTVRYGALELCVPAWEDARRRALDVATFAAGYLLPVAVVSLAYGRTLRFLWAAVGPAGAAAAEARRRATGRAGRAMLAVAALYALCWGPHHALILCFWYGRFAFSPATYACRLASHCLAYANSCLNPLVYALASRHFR
697 NFkB conf: PMA/ionomycin-induced NF-kB reporter inhibitors, 697 retest, confirmation, B-cell NF-kB inhibitor project, cell-based, luminescence, single concentration | actives 35% (n = 2,000) | 697 B-cell NF-kB luciferase, 16 h | inhibition, % at 4 µM | AID 449746, 2010 | shares compounds with 697 NFkB inh; in the data active = inhibition mostly above about 28%, no sharp cut-off; inactive = mostly below about 22%
A number is an active result; 0 = inactive; - = no result shown.

SMILES	Jurkat NFkB inh	NR2F2 inh	697 NFkB inh	Gli-Sufu block	GalR3 antag	697 NFkB conf
COc1ccc(CN2C3=N[C@H](c4ccccc4)CC(=O)N3/C(=C\c3ccccc3)C2c2ccco2)c(OC)c1 (stereo not given in full)	-	0	-	-	-	-
O=C(Nc1cccc(Br)c1)c1ccc2c(c1)SC1=NS(=O)(=O)CCN12	0	0	46.0	0	0	40.6
Oc1ccc2ccccc2c1C=NN1CCN(Cc2ccc(Cl)cc2)CC1	-	0	-	-	-	-
O=C(/C=C/c1ccc2c(c1)OCO2)Nc1nncs1	0	0	0	0	0	-
Cc1ccc(/C=N/n2nnnc2N)cc1	0	0	0	0	0	-
CC(=O)c1cc(F)ccc1OCC(=O)N1CCN(c2ccc(F)cc2)CC1	0	0	36	0	0	0
COC(=O)C1CN(Cc2ccccc2)CCS(=O)(=O)N1Cc1ccc(F)cc1 (stereo not given)	-	0	-	-	-	-
Cc1cc(C(=O)Cn2nnc3ccccc3c2=O)c(C)n1Cc1cccs1	0	0	0	0	0	0
COc1ccc(S(=O)(=O)Nc2ccc(N(C)C(C)=O)cc2)cc1	0	0	37	0	0	0
COc1cc(/C=N/Nc2nc(Nc3ccccc3)nc(N3CCOCC3)n2)ccc1OC(=O)c1ccco1	0	0	48.9	0	0	38.7
CCN(CC)C(=O)CC[C@H]1CC[C@]2(CCCN(Cc3cccc4ccccc34)C2)O1	-	0	-	-	-	-
CCN(C(=O)C1CCCN1S(=O)(=O)c1cccnc1)c1ccccc1 (stereo not given)	-	0	-	-	-	-
CCOC(=O)c1ccc(Nc2nc(=O)c3cccnc3s2)cc1	0	0	0	0	0	-
Cc1cc(C(=O)Nc2ccc(Cl)cc2)c(C)n1Cc1cccs1	0	0	0	0	0	-
COc1ccc(NC(=O)[C@@H]2CC=C[C@@H]3CCN(C4CCCCC4)C(=O)[C@@H]32)cc1	0	0	36	0	0	0
COc1ccccc1OCC(=O)OCC(=O)Nc1sccc1C(N)=O	0	0	0	0	0	-
COc1ccc(-c2ccc(C)cc2)cc1[C@H]1[C@H]2C=CC[C@@H](C)[C@@H]2C(=O)N1Cc1ccccc1	0	0	41	0	0	49
Cn1cccc1C(=O)OCc1csc(-c2ccccc2)n1	0	0	0	0	0	0
CCn1c(=O)cc(SCC(=O)N2CCN(c3ccccc3OC)CC2)c2ccccc21	0	0	36	0	0	0
CC(C)CN1C(=O)[C@]2(CC(=O)N(C)C2c2ccccc2)c2cc(-n3cc(CN(C)C)nn3)ccc21 (stereo not given in full)	-	0	-	-	-	-
CC1Cc2ccccc2N1S(=O)(=O)c1cnc(Cl)c(Cl)c1 (stereo not given)	0	0	45	0	0	33
O=C1CC(c2ccc3c(c2)OCO3)c2cc3c(cc2N1)OCO3 (stereo not given)	0	0	0	0	0	-
Cc1ccc(C(=O)C2CCN(CC(=O)N3CCOCC3)CC2)cc1	-	0	-	-	-	-
COC(=O)c1cccc(C(=O)N2CCCC(C(=O)c3cc(F)ccc3F)C2)c1 (stereo not given)	0	0	39	0	0	0
Cn1c(=O)c(=O)n(C)c2cc(S(=O)(=O)N3CCN(Cc4ccc5c(c4)OCO5)CC3)ccc21	-	0	-	-	-	-
SMILES	Jurkat NFkB inh	NR2F2 inh	697 NFkB inh	Gli-Sufu block	GalR3 antag	697 NFkB conf
CCc1ccc2oc(-c3cccc(N)c3)nc2c1	0	0	0	0	0	0
C=CCn1c(COc2ccc(C)cc2)nnc1SCC(=O)c1ccc(-c2ccccc2)cc1	-	0	-	-	-	-
CCn1cc(C(=O)O)c(=O)c2cc(F)c(N3CCN(C(=S)NC(=O)c4ccc(Br)cc4)CC3)cc21	0	0	38	0	0	0
CCOC(=O)c1cc(NC(=O)c2ccoc2C)cc(C(=O)OCC)c1	0	0	36.5	0	0	0
COC(=O)C1=C(C)N(c2ccc(Cl)cc2)/C(=C/c2ccc(O)cc2)C1=O	0	0	36	0	0	0
CCn1c(/C=C/N(C(C)=O)c2ccccc2)[n+](CC)c2ccc(Cl)cc21	0	0	0	0	0	-
Cc1nc(N)sc1-c1csc(Nc2ccccn2)n1	-	0	-	0	0	-
O=C(Nc1ccc(Cl)cc1)c1csc(COCCO)n1	-	0	-	-	0	-
CCCc1c(NC(=O)Nc2ccc(F)cc2)cnn1-c1ccccc1	0	0	0	0	0	0
COc1ccc2nc(-c3ccccn3)[nH]c2c1	0	0	0	0	0	-
Cc1csc(NC(=O)c2ccc(C)c([N+](=O)[O-])c2)n1	0	0	0	0	0	0
COc1ccc(NC(=O)CCNC(=O)C2CCN(S(=O)(=O)c3ccc(OC)cc3)CC2)cc1	0	0	0	0	0	-
Cc1cc(C)nc(N2CCC(C(=O)N(C)CCc3ccccn3)CC2)n1	-	0	-	-	-	-
Cc1ccc(Nc2nc(NCc3ccco3)c3ccccc3n2)cc1	0	0	0	0	0	0
C[C@@H]1OC(C2CCCCC2)N(C)[C@H]2C[C@H]3c4[nH]c5cccc(-c6ccccc6)c5c4CCN3C[C@@H]12 (stereo not given in full)	-	0	-	-	-	-
O=C(c1cc2nc(-c3ccccc3)cc(-c3ccccc3)n2n1)N1CCN(C(=O)c2ccco2)CC1	0	0	41.6	0	0	36.5
CC(C)(C)CN1C(N)=NC[C@@H]1Cc1ccc(O)cc1	0	0	43.7	0	0	0
Cc1ccc(-c2csc(NC(=O)C3=COCCO3)n2)cc1	0	0	0	0	0	-
CCOC(=O)[C@]12CCCCC/C=C\1N(CCc1ccc(Cl)cc1)C(=O)[C@H]2CC(=O)NCCCN1CCCC1=O	-	0	-	-	-	-
Cc1cc(F)ccc1C(=O)N1CCC(Oc2cccnc2)CC1	-	0	-	-	-	-
Cc1cccc(-c2cccc3c4c([nH]c23)[C@@H]2C[C@H](N(C)C(=O)c3ccco3)[C@H]([C@H](C)O)C(=O)N2CC4)c1	-	0	-	-	-	-
COc1ccc(C(=O)Nc2ccccc2C(=O)N/N=C/c2cccc3ccccc23)cc1	0	0	0	0	0	0
COc1cc(OC)c2c(-c3cccc(-c4cccc(C)c4)c3)cc(=O)oc2c1	-	0	0	0	0	-
CNC(=O)CCc1nc(-c2ccc(C(C)(C)C)cc2)no1	0	0	84	0	0	72

Source: PubChem BioAssay
